TRb-SRC2 inh – disrupts binding of human TR beta to SRC2; TRbeta-SRC2 peptide binding, fluorescence polarization; receptor liganded with 1 µM T3; Potency, µM (highest dose often 106 µM), without a hit: at the top dose activity change, negative = inhibition, most hits filed as inhibitors; actives 0.065% (n = 280,000); AID 1469;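 note: plate controls were bound peptide for no effect and peptide without receptor for full effect; nearly all actives have a fitted effect of over 50% in size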
Target sequence (P10828 whole entry, looked up): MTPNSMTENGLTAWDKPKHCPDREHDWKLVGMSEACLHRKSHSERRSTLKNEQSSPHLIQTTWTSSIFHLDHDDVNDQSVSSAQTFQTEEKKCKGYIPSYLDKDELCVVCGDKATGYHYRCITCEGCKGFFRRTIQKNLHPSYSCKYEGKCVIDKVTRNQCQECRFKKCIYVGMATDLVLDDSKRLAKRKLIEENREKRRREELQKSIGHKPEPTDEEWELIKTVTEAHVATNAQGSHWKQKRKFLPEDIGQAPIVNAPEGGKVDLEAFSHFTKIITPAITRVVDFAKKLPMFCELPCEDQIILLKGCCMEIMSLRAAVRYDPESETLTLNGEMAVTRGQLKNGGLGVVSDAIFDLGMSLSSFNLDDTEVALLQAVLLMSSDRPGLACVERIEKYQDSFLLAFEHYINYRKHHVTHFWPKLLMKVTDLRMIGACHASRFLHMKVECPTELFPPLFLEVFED
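Fluorescence polarization of 20 nM Texas Red SRC2 peptide with 0.6 uM human TRb ligand-binding domain, in Tris buffer with 1uM T3 and 5% DMSO. Incubated 5 hr ambient; normalized to unbound and bound controls.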
Tau fluor counter – counter-screen for tau fibril formation inhibitors. tau K18 P301L Alexa594 fluorescence, heparin fibrillization. Potency, µM (doses to about 57.7 µM), without a hit: at the top dose activity change, negative = decrease. actives 0.93% (n = 280,000). AID 1463; note: nearly all actives have a fitted effect of over 55% in size
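Human K18 P301L tau (15 uM unlabeled plus 0.24 uM Alexa 594-labeled, final) in 100 mM sodium acetate pH 7 was mixed with compound and 20 uM heparin and incubated 6 hr at 37 C.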
Tau fibril ThT – blocks human tau fibril formation measured by thioflavin T; recombinant tau K18 P301L (four-repeat tau fragment), heparin-induced fibrillization, ThT fluorescence; Potency, µM (titrated, usually from 57.4 µM), inactives show at the highest dose activity, negative = inhibition, most hits filed as inhibitors; P10636; actives 2.1% (n = 270,000); note: nearly all actives have a fitted effect of over 55% in size
Target sequence (P10636 561-689 P618L limits assumed): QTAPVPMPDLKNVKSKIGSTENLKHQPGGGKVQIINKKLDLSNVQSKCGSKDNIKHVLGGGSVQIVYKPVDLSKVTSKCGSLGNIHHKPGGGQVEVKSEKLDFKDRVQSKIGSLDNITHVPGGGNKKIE
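Aggregation was driven by heparin (20 uM final) acting on recombinant tau […] bearing P301L in 100 mM sodium acetate pH 7; fibrils were detected with Thioflavin T.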
TexasRed fluor – alters Texas Red total fluorescence, flagging assay interference | TRb/SRC2 Texas Red total fluorescence interference | Potency, µM (series often up to 106 µM), without a hit: at the highest dose fluorescence change, negative = quenching | actives 0.29% (n = 280,000) | AID 1479; active = well fitted curve in either direction with a large enough effect; inconclusive = small, poorly fitted or top-dose-only effect
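Flags fluorescent or light-absorbing compounds by total fluorescence, S + 2P, at 555 nm excitation and 632 nm emission. Mixture: 20 nM Texas Red SRC2 peptide, 0.6 uM human TRb LBD, 1 uM T3, 5% DMSO; compound exposure 5 h at ambient temperature.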
Tau fibril FP – inhibitors of human tau fibril formation. actives 0.39% (n = 280,000). Potency, µM (series often up to 57.7 µM), inactives show top-dose activity, negative = inhibition, actives largely listed as inhibitors. P10636. K18 P301L tau heparin fibrillization, Alexa594 FP, 6 h; note: nearly all actives have a fitted effect of over 55% in size
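Read-out: fluorescence polarization of Alexa 594-labeled tau (0.24 uM), 555 nm excitation, 632 nm emission. Mixtures held 15 uM unlabeled K18 P301L, compound and 20 uM heparin, pH 7 acetate buffer, incubated 6 hr at 37 C.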
* hit, by the source's call; ? = inconclusive; . = not tested or not shown; ! = not confirmed by another sample; [ ] = remark or other dose. Only some compounds are listed: those with a hit (about 3% of all), similar ones and a draw of the others. Unless noted, calls come from the whole dose curve; as a rule, active = well fitted curve in the direction sought with a large enough effect; inconclusive = small, poorly fitted or top-dose-only effect, or another doubt; inactive = no such curve, though single readings can be large; an effect the other way counts as inactive or inconclusive. Unless noted, % is set by controls: 0 for no effect and ±100 for the full control effect; potency is the fitted concentration of half-maximal effect.

SMILES | TRb-SRC2 inh | Tau fluor counter | Tau fibril ThT | TexasRed fluor | Tau fibril FP
CCc1nn2c(=O)cc(COc3ccc(/C=C4\C(=N)N5N=C(C)SC5=NC4=O)cc3)nc2s1 | -2% | -17% | 13µM* | 0% | 0%
c1ccc(Nc2cccc(Nc3ccccc3)c2)cc1 | 4% | 11µM*[quencher] | ? | 0% | -1%
Cc1cc(=O)n2[nH]c(C)c(-c3ccccc3)c2n1 | -21% | -4% | -8% | -6% | 0%
O=C(NNC(=S)Nc1ccc(Br)cc1)c1ccc(N2CCOCC2)c([N+](=O)[O-])c1 | 2% | ? | 13µM* | 3% | ?
O=C(NCCn1cc(SCc2ccccc2F)c2ccccc21)c1cccs1 | 16% | ? | ? | -2% | -16%
Nc1n[nH]c(N)c1N=Nc1ccc(Cl)cc1 | 4% | -25% | ? | -2% | 17%
COc1ccc2c(c1)C(=NO)c1cc(OC)ccc1-2 | -9% | ? | 0.71µM* | -3% | 0%
COc1cc(OC)c(NC(=S)Nc2cc(Cl)cc(Cl)c2)cc1Cl | -9% | 25µM*[quencher] | ? | -1% | 3%
Cc1ccc(CNC(=O)NCc2noc3ccc(C)cc23)cc1 | 1% | -19% | -8% | 0% | -8%
CCOC(=O)C1=C(c2ccccc2)O/C(=C(/C#N)C(F)(F)F)S1 | -3% | ? | 16µM* | -1% | ?
Cc1ccc(NC(=S)N=Nc2c(O)[nH]c3ccccc23)cc1 | -1% | ? | ? | -2% | ?
CCCCn1cc(S(=O)(=O)c2ccc(CC)cc2)c(=O)c2cc(F)c(N3CCCC(C)C3)cc21 (configuration not stated) | -27% | 1% | -9% | 89µM*[quencher] | -6%
Cc1ccc(S(=O)(=O)N2CCC(C(=O)C3C(=O)CC(C)(C)CC3=O)CC2)cc1 | 0% | -4% | -3% | 0% | -3%
COc1ccc(/C=C/C(=O)c2ccccn2)cc1 | -4% | -22% | 20µM* | 2% | -15%
COc1ccc(N/C=C\C(=O)c2ccc(Br)cc2)cc1OC | 10% | -10% | 3.2µM* | -2% | 0%
COc1ccc(N=Cc2c(O)ccc3ccccc23)cc1 | 7% | ? | 8.9µM* | -7% | -7%
OCCN(CCO)c1nc(N2CCCCC2)c2nc(N(CCO)CCO)nc(N3CCCCC3)c2n1 | ? | ? | ? | 40µM*![fluorescent] | 11%
COc1ccc(/C=C/C(=O)c2ccc(Cl)s2)cc1O | -2% | ? | 7.9µM* | -6% | ?
COc1cc(-c2oc3cc(O)cc(O)c3c(=O)c2O[C@@H]2O[C@H](CO)[C@@H](O)[C@H](O)[C@H]2O)cc(OC)c1O | 13% | . | . | -12% | .
CCOc1ccc(C2C(C#N)=C(C)NC3=C2C(=O)c2ccccc23)cc1 (configuration not stated) | -6% | 20µM*[quencher] | ? | -6% | ?
CCc1nnc2c3ccccc3nc(Nc3ccc(C(C)=O)cc3)n12 | -4% | -13% | -14% | -14% | -5%
COc1ccc(-c2nc3c4ccccc4n(CC(=O)N4CCN(c5ccccc5F)CC4)c(=O)n3n2)cc1 | 2% | 7% | -1% | -1% | 6%
CCOc1ccc(NC(=O)c2c(NCc3cccs3)sc3c2CCCCC3)cc1 | 0% | ? | ? | 0% | -4%
O=C(CSc1nnc(-c2ccccc2)o1)c1cccc([N+](=O)[O-])c1 | -8% | -13% | ? | 11µM*[quencher] | -9%
CCOc1ccc2nc(NC(=S)N(C)C)sc2c1 | -14% | ? | ? | -4% | 10%
SMILES | TRb-SRC2 inh | Tau fluor counter | Tau fibril ThT | TexasRed fluor | Tau fibril FP
O=C(O)c1ccc(N2CCCCC2)cc1 | -14% | 2% | 0% | 1% | -4%
O=[N+]([O-])c1ccc2c(c1N1CCCCC1)=NC1(CCCCC1)[N+]=2[O-] | -2% | ? | 13µM* | -8% | ?
Cn1c(N/N=C/c2c[nH]c3ccccc23)nc2ccccc21 | 5% | 16µM*[quencher] | 4.5µM* | -6% | 6%
CC(C)Cn1cc(NC(=O)NCc2ccccc2)c2ccccc2c1=O | -27% | -9% | -3% | ? | -4%
Cc1cccc(N=Nc2c(C)nn(-c3ccccc3)c2N)c1C | 6% | ? | 7.1µM* | -2% | 8%
Cc1ccc(S(=O)(=O)N2CCN(Cc3noc(CCC(=O)N4CCCCC4)n3)CC2)c(C)c1 | -12% | -5% | 2% | 0% | -1%
CC(/C=C1\SC(=S)N(C(C(=O)O)c2ccccc2)C1=O)=C\c1ccccc1 (configuration not stated) | 3% | -13% | 32µM* | -3% | -13%
COc1cc(Cl)c(NC(=O)c2cc(S(=O)(=O)N3CCCCC3)c[nH]2)c(OC)c1 | -7% | ? | -4% | 20µM*[quencher] | 14%
CC1(C)CC(=O)C2=C(C1)NC1=C(C(=O)c3ccccc31)C2c1ccccc1 (configuration not stated) | -3% | ? | ? | -3% | 13%
C=CS(=O)(=O)c1ccc(Oc2ccc(S(=O)(=O)C=C)cc2)cc1 | 4% | -20% | 2µM* | 0% | ?
O=[N+]([O-])c1ccccc1S(=O)(=O)NCC1CCC(CNCC2CCc3ccccc3C2)CC1 (configuration not stated) | -3% | -18% | -11% | -4% | 4%
Cc1cc(O)cc(O)c1C(=O)OC1(C)C(=O)C=C2C=C(/C=C/C(=O)O)OC=C2C1=O (configuration not stated) | -2% | -16% | -16% | -5% | -15%
O=C(Nc1ccc(-c2nc3ccccc3o2)cc1)c1ccc(N2CCOCC2)c([N+](=O)[O-])c1 | 0% | ? | 2.8µM* | -2% | ?
Cc1c2c(c(O)c3c(O)cccc13)C(=O)O[C@H]2C1C(N(C)C)C(O)=C(C(N)=O)C(=O)[C@H]1O (some centres not stated) | ? | . | . | 22µM*[quencher] | .
Cc1cccc(-c2noc(-c3ccc(NCc4cccnc4)c([N+](=O)[O-])c3)n2)c1 | 1% | -7% | 8% | -2% | 0%
COc1cc(NS(=O)(=O)c2ccc3[nH]c4c(c3c2)CCCCCC4)cc(OC)c1 | 0% | 8.9µM*[quencher] | -7% | 1% | -5%
CCc1cc(-c2nc(N)ncc2-c2ccc(Br)cc2)c(O)cc1OC | 2% | 13µM*[quencher] | ? | -2% | -3%
Cc1nn(-c2ccccc2C(=O)O)c(=O)c2ccccc12 | 1% | -1% | 1% | -1% | 2%
CCOC(=O)c1ccc(NC(=O)CSc2nnc(CNc3ccc(OC)cc3)n2C)cc1 | -3% | -28% | 14µM* | 6% | ?
COc1ccc(OCC2CC3C(CCC(C)C3c3ccc(Br)cc3)C(=O)O2)cc1 (configuration not stated) | 3%[11.2 µM] | -18%[11.6 µM] | -18%[11.5 µM] | -1%[11.2 µM] | 3%[11.6 µM]
COc1cc(SC#N)ccc1N=Cc1c(C)[nH]n(-c2ccc(C)cc2C)c1=O | 9% | -21% | 14µM* | -5% | ?
CCc1ccc2occ(CC(=O)Nc3c(C(=O)Nc4ccc(Cl)cc4)oc4ccccc34)c2c1 | -5% | ? | -2% | ? | ?

Compound activity as filed in PubChem BioAssay.
